Experiment [1] is described as follows: Nuclear factor erythroid 2-related factor 2/antioxidant responsive element (Nrf2/ARE) small molecule agonists: qHTS cell viability counter screen in human keratinocytes (AID 1919968; active means well fitted curve in the direction sought with a large enough effect in the repeat runs; an effect the other way counts as inactive or inconclusive; further: nearly all actives have a fitted effect of over 55% in size). Summed up: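 KeratinoSens cells (HaCaT keratinocytes stably carrying an ARE-luciferase reporter) were seeded at 1,500 cells/well and rested 5 h at 37 C/5% CO2. They were then exposed to compounds in DMSO for 23 h. Viability was read by CellTiter-Fluor fluorescence after 1 h.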

Experiment [2] in a line: Nuclear factor erythroid 2-related factor 2/antioxidant responsive element (Nrf2/ARE) small molecule agonists: luciferase reporter gene qHTS assay in human keratinocytes (AID 1919969). Further: nearly all actives have a fitted effect of over 35% in size. In general terms: A reporter such as luciferase makes a cellular process visible.
In experiment [3] the target is Gonadotropin-releasing hormone receptor (Homo sapiens) (UniProt P30968). The experiment is described as follows: Human gonadotropin-releasing hormone receptor (GnRHR) small molecule agonists, calcium flux assay in GnRHR-HEK293 cells (AID 1920063). Further: nearly all actives have a fitted effect of over 35% in size. Summed up: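 HEK293 cells stably expressing human GnRHR were plated 18 h at 37 °C, loaded with calcium dye 1 h at 37 °C, then given compound in agonist mode; fluorescence (Ex/Em 480/540) read kinetically for 3 min at 1 s intervals.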
(A change in cytosolic calcium serves as a functional read-out for many receptors and channels.)

For experiment [4], the target named is KiSS-1 receptor (Homo sapiens) (UniProt Q969F8). As to the kind of experiment: Human kisspeptin (KISS1R) small molecule agonists, calcium flux assay in KISS1R-HEK293 cells (AID 1920064; active means well fitted curve in the direction sought with a large enough effect in the repeat runs; an effect the other way counts as inactive or inconclusive). The method, boiled down: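 HEK293 cells stably expressing human KISS1R were plated 18 h at 37 °C, loaded with calcium dye for 1 h at 37 °C, then given compound by pin tool. Fluorescence (Ex/Em 480/540) was read kinetically for 3 min.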

Experiment [5] is described as follows: G protein-coupled receptor (GPCR) small molecule agonists, calcium flux assay: HEK293 wild type cell line counter screen (AID 1920065). The method, boiled down: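 Cells were plated and cultured 18 h at 37 C/5% CO2, then loaded with calcium dye for 1 h at 37 C. Compounds in DMSO were pin-transferred in agonist mode, and fluorescence (Ex/Em 480/540) was read kinetically for 3 min at 1 s intervals.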

The nature of experiment [6]: p53 small molecule agonists, cell-based qHTS assay with human liver microsomes (AID 1963577). The method, boiled down: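 In this qHTS, p53 response-element beta-lactamase cells receive test compound together with a microsome/NADPH activating system (0.5 mg/mL final each) and are incubated 16 h at 37 C before LiveBLAzer fluorescence detection.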
(In qHTS, concentration-response curves come from the screen itself.)

Experiment [7] in a line: p53 small molecule agonists, cell-based qHTS assay with rat liver microsomes (AID 1963578). The method, boiled down: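 Agonist mode in p53RE-bla reporter cells, with compounds co-incubated 16 h at 37 C alongside 0.5 mg/mL rat liver microsomes and 0.5 mg/mL NADPH (final), followed by a 2 h LiveBLAzer detection step.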
The nature of experiment [8]: p53 small molecule agonists, cell-based qHTS assay with human liver microsomes: qHTS cell viability counter screen (AID 1963579). Further: nearly all actives have a fitted effect of over 45% in size. The method, boiled down: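 Metabolically activated exposure: compounds, human liver microsomes and NADPH (0.5 mg/mL final apiece) were added to p53RE-bla cells seeded 5 h earlier, left 16 h at 37 C, and then assessed for viability by CellTiter-Glo luminescence.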

Experiment [9] in a line: p53 small molecule agonists, cell-based qHTS assay with rat liver microsomes: qHTS cell viability counter screen (AID 1963580). Further: nearly all actives have a fitted effect of over 45% in size. The method, boiled down:
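p53RE-bla HCT-116 cells were exposed 16 h at 37 C to compounds with rat liver microsomes (0.5 mg/mL) and NADPH (0.5 mg/mL). Viability was measured in the same wells as ATP content by CellTiter-Glo luminescence.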

Experiment [10] in a line: p53 small molecule agonists, cell-based qHTS assay: qHTS cell viability counter screen (AID 1963581). Further: nearly all actives have a fitted effect of over 45% in size. Further: potency means the concentration at half of the fitted maximal effect. The method, boiled down: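 p53RE-bla HCT-116 cells were exposed to compounds for 16 h at 37 C; after the beta-lactamase FRET read in the same wells, CellTiter-Glo was added and luminescence (intracellular ATP) read after 30 min at room temperature.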
Experiment [11] can be described thus: p53 small molecule agonists, cell-based qHTS assay (AID 1963582; active means well fitted activation curve with a large enough effect in the signal ratio in the repeat runs, not every such curve was filed as active; the % refers to the signal ratio). Summed up:
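p53RE-bla beta-lactamase reporter cells rested 5 h at 37 C/5% CO2, then received compounds in DMSO by pin transfer and were incubated 16 h at 37 C. LiveBLAzer B/G FRET substrate was loaded for 2 h at room temperature before fluorescence reading.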

For experiment [12], the target named is 5-hydroxytryptamine receptor 2A (Homo sapiens) (UniProt P28223). As to the kind of experiment: 5-hydroxytryptamine receptor 2A (HTR2A) small molecule antagonists, cell-based qHTS assay (AID 1963586). Further: nearly all actives have a fitted effect of over 45% in size. Summed up:
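Antagonist-mode intracellular calcium assay: DOI (4 nM) added after 5 min compound pre-incubation at room temperature to dye-loaded HTR2A-CHO cells. Fluorescence followed for 3 min, sampled every second.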

Experiment [13] has the same target. As to the kind of experiment: 5-hydroxytryptamine receptor 2A (HTR2A) small molecule agonists, cell-based qHTS assay (AID 1963587). Further: nearly all actives have a fitted effect of over 30% in size. The method, boiled down:
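CHO cells stably expressing human HTR2A, plated 18 h, loaded with calcium dye 1 h at 37 C. Agonist mode: compounds added and intracellular calcium fluorescence recorded kinetically for 2 min at 1 sec intervals.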

Experiment [14] addresses Muscarinic acetylcholine receptor M1 (Homo sapiens) (UniProt P11229). The experiment is described as follows: Cholinergic receptor muscarinic 1 (CHRM1) small molecule antagonists, cell-based qHTS assay (AID 1963588). Further: nearly all actives have a fitted effect of over 40% in size. Summed up: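 CHRM1-CHO calcium-flux assay, antagonist mode. Cells were seeded 18 h, dye-loaded 1 h at 37 C and given compound for 5 min at RT, then acetylcholine was added at 50nM. FDSS fluorescence was read 3 min; 15 concentrations, three runs.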

Experiment [15] has the same target. The experiment is described as follows: Cholinergic receptor muscarinic 1 (CHRM1) small molecule agonists, cell-based qHTS assay (AID 1963589). Further: nearly all actives have a fitted effect of over 35% in size. The method, boiled down: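 CHO cells stably expressing human CHRM1, seeded 18 h at 37 C/5% CO2, dye-loaded 1 h at 37 C, then given compound in agonist mode; intracellular calcium fluorescence read kinetically at 1 s intervals. Fifteen concentrations, three independent runs.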

A short description of experiment [16]: cAMP Responsive Elements (CRE) small molecule agonists, cell-based qHTS assay (AID 1963590). The method, boiled down: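 CRE-bla HEK 293T cells in DMEM with 10% dialyzed FBS, NEAA, pyruvate and 25 mM HEPES were plated 18 h at 37 C/5% CO2, then exposed to compounds in DMSO for 3 h before LiveBLAzer B/G FRET substrate addition.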
The nature of experiment [17]: cAMP Responsive Elements (CRE) small molecule antagonists, cell-based qHTS assay (AID 1963591; active means well fitted inhibition curve with a large enough effect in the signal ratio in the repeat runs, not every such curve was filed as active; the % refers to the signal ratio). The method, boiled down: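 CRE-bla HEK293T cells were plated 18 h at 37 °C/5% CO2, pinned with compound in DMSO, then stimulated with NKH477 at 0.25 uM final for 3 h. LiveBLAzer B/G FRET substrate was added and plates incubated 2 h at room temperature.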
Experiment [18] addresses Beta-2 adrenergic receptor (Homo sapiens) (UniProt P07550). The experiment is described as follows: Adrenergic beta2 receptor (ADRB2) small molecule antagonists, cell-based qHTS assay (AID 1963592). Further: series mostly up to about 92 µM; nearly all actives have a fitted effect of over 50% in size. The method, boiled down:
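Cells (CHO, stable ADRB2 overexpression) incubated 18-20hr at 37C; compounds added from DMSO; agonist mix (1nM isoproterenol, 100uM IBMX, 25uM Ro-20-1724) added; 0.5hr RT; d2-cAMP and anti-cAMP-cryptate added; 1hr RT; 665/615 nm read.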

Experiment [19] shares this target. The experiment is described as follows: Adrenergic beta2 receptor (ADRB2) small molecule agonists, cell-based qHTS assay (AID 1963593).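 Further: CHO cells stably overexpressing human ADRB2.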 The method, boiled down: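 CHO cells stably over-expressing ADRB2 were plated overnight at 37C, then dosed with compounds plus a stimulation mix containing 100uM IBMX and 25uM Ro-20-1724 for 0.5hr at room temperature. cAMP was measured by HTRF competition, 1hr.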

The target in experiment [20] is D(2) dopamine receptor (Homo sapiens) (UniProt P14416). The experiment is described as follows: Dopamine D2 receptor (DRD2) small molecule agonists, cell-based qHTS assay (AID 1963594). Further: nearly all actives have a fitted effect of over 35% in size. Summed up:
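HEK293 cells stably expressing human DRD2, pre-treated with PDE inhibitor Ro20-1724 (0.1 mM final) and compound 10 min at room temperature, then stimulated with NKH477 (200nM […]) for 30 min. cAMP read by HTRF (665/620 nm).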

Experimental findings from PubChem BioAssay (Tox21) are described below.

Where “and” joins values, the source holds several entries; their conditions need not be identical. Identical values can stand only once. Results filed as inconclusive are left out. The source holds several records for some structures; these can differ, active in one and inactive in another. Calls of active or inactive are those of the source. Unless noted, the call rests on the fitted dose curve.

Chain of Gonadotropin-releasing hormone receptor (Homo sapiens) (P30968 whole entry, looked up): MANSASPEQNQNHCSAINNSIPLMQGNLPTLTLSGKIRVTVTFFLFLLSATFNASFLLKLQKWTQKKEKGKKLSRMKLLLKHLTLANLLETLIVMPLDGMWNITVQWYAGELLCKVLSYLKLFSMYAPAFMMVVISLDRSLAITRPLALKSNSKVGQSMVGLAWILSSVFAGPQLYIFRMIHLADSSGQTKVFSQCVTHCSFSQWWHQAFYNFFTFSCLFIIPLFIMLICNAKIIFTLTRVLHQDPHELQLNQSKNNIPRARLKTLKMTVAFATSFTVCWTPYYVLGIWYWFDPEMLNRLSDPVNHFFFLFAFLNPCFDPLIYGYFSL
Chain of D(2) dopamine receptor (Homo sapiens) (P14416 whole entry, looked up): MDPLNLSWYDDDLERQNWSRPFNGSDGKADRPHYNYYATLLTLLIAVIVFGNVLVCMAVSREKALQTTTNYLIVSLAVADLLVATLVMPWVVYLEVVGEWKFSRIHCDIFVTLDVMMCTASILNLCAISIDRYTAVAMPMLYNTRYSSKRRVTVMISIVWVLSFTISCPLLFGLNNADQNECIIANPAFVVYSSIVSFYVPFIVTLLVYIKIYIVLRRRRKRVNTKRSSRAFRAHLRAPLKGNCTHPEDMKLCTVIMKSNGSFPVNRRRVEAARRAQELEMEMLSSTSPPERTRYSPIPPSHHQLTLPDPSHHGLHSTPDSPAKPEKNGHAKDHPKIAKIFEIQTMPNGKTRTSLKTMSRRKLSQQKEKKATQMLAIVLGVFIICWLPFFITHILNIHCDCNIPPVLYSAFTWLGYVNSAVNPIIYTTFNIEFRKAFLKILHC
Chain of Beta-2 adrenergic receptor (Homo sapiens) (P07550 whole entry, looked up): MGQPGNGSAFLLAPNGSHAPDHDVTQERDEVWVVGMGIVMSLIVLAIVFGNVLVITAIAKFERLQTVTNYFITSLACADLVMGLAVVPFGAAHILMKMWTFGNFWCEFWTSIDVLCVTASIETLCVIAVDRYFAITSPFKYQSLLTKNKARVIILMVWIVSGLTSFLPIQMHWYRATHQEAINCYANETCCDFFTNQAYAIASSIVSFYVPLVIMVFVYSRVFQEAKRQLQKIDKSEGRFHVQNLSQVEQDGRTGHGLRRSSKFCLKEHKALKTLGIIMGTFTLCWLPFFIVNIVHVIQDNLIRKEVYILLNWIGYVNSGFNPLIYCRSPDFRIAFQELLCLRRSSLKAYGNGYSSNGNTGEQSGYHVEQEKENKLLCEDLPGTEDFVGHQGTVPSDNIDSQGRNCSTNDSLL
Chain of Muscarinic acetylcholine receptor M1 (Homo sapiens) (P11229 whole entry, looked up): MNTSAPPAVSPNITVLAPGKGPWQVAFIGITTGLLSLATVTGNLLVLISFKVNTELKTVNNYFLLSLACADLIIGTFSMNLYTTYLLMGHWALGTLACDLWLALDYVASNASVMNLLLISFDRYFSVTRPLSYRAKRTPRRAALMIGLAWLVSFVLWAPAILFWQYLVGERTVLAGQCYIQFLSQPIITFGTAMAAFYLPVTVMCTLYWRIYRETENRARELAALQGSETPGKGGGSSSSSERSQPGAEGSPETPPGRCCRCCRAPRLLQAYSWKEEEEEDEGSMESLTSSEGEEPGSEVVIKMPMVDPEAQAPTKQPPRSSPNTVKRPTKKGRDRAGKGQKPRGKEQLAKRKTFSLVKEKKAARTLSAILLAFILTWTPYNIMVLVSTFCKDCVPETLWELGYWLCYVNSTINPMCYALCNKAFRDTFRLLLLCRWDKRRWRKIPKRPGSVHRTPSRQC
Chain of KiSS-1 receptor (Homo sapiens) (Q969F8 whole entry, looked up): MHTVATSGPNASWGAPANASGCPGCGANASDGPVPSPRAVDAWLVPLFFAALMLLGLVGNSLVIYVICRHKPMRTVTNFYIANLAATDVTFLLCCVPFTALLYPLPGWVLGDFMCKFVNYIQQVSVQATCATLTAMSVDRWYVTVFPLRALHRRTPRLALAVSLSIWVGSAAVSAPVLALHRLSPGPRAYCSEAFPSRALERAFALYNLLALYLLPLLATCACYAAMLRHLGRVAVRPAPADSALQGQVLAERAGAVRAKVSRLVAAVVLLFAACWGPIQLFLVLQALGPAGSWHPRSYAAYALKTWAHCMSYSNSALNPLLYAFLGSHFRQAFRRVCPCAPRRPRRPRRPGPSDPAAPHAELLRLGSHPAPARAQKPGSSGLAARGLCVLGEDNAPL
Chain of 5-hydroxytryptamine receptor 2A (Homo sapiens) (P28223 whole entry, looked up): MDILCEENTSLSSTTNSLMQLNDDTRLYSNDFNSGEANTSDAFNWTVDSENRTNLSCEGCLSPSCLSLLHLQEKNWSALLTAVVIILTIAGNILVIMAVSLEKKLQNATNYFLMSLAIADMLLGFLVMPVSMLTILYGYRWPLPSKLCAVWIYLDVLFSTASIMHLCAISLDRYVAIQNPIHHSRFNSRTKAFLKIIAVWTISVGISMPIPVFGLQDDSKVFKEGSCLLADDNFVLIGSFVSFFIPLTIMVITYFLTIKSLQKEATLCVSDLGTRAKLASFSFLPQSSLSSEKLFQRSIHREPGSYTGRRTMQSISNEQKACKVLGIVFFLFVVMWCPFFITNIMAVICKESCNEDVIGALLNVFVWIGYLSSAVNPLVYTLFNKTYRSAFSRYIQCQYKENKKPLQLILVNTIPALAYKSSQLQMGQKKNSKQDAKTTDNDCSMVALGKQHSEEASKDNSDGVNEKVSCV

On to `Nc1cc([N+](=O)[O-])ccc1O`, for which the Potency entry in [1], in [2], in experiment [3], in [4], in experiment [5] and in experiment [6] was “inactive” throughout. In addition, the Potency entry in experiment [7], in experiment [8], in experiment [9], in experiment [11], in [12] and in experiment [13] was “inactive” throughout. For the same molecule, the Potency entry in experiment [14], in experiment [15], in [16], in [17], in [18] and in experiment [19] was “inactive” throughout. The Potency result in [20] is “inactive”. The Potency result in [10] is “inactive and 362 nM (active)”.
For the molecule `Clc1nc(Cl)c(Cl)c(Cl)c1Cl`, the Potency result in experiment [1], in experiment [2], in experiment [3], in experiment [4], in experiment [5] and in experiment [6] was “inactive” each time. The Potency entry in experiment [7], in experiment [8], in experiment [9], in [10], in experiment [11] and in experiment [12] was “inactive” throughout. In addition, the Potency result in experiment [13], in experiment [14], in experiment [15], in [16], in [17] and in [18] was “inactive” each time. Also, the Potency result in experiment [19] and in experiment [20] was “inactive” each time.
On to `COC(=O)/C=C(/C)N`, for which the Potency result in [1], in experiment [2], in [3], in experiment [4], in experiment [5] and in experiment [6] was “inactive” in each case. Further, the Potency result in [7], in experiment [8], in [9], in experiment [10], in [11] and in [12] was “inactive” throughout. In addition, the Potency entry in [13], in [14], in [15], in experiment [16], in [17] and in [18] was “inactive” throughout. For the same molecule, the Potency entry in experiment [19] and in experiment [20] was “inactive” each time.
On to `CCC(=O)CC`, for which the Potency result in [1], in experiment [2], in experiment [3], in [4], in experiment [5] and in [6] was “inactive” in each case. The Potency result in experiment [7], in experiment [8], in experiment [9], in experiment [10], in [11] and in experiment [12] was “inactive” throughout. Besides, the Potency entry in [13], in experiment [14], in experiment [15], in experiment [16], in experiment [17] and in [18] was “inactive” throughout. The Potency entry in experiment [19] and in [20] was “inactive” in each case.
For `CCCCOC(O)CC` (stereo not given), the Potency result in experiment [1], in [2], in experiment [3], in experiment [4], in [5] and in [6] was “inactive” in each case. Moreover, the Potency entry in experiment [7], in [8], in [9], in experiment [10], in [11] and in experiment [12] was “inactive” in each case. Also, the Potency result in experiment [13], in [14], in [15], in experiment [16], in [17] and in experiment [18] was “inactive” each time. The Potency result in experiment [19] and in experiment [20] was “inactive” throughout.
Take `CC(=O)N(CC(O)CO)c1c(I)c(C(=O)NCC(O)CO)c(I)c(C(=O)NCC(O)CO)c1I` (stereo not given): the Potency result in [1], in experiment [2], in experiment [3], in [4], in experiment [5] and in [6] was “inactive” each time. In addition, the Potency entry in [7], in experiment [8], in experiment [9], in experiment [10], in experiment [11] and in experiment [12] was “inactive” each time. Moreover, the Potency result in experiment [13], in experiment [14], in experiment [15], in [16], in [17] and in experiment [18] was “inactive” throughout. Moreover, the Potency result in experiment [19] and in [20] was “inactive” each time.
In the case of `Cc1ccc(C(C)c2ccc(C)c(C)c2)cc1C`, the Potency result in experiment [1], in experiment [2], in experiment [3], in experiment [4], in [5] and in experiment [6] was “inactive” throughout. The Potency result in [7], in experiment [8], in experiment [9], in experiment [10], in experiment [11] and in experiment [12] was “inactive” in each case. The Potency entry in experiment [13], in [14], in [15], in experiment [16], in [17] and in experiment [18] was “inactive” in each case. For the same molecule, the Potency entry in [19] and in experiment [20] was “inactive” in each case.
